Data reported in PubChem BioAssay AID1159580 (chemical genetic matrix, 2015).
Screen size: about 5,500 compounds; about 2,000 (36%) were called active. Inconclusive results (about 18%) are left out. No stated cut-off is given here; in the data, active means normalized growth mostly below about 0.91 (no sharp cut-off); inconclusive means no clear call, values can overlap the other calls; inactive means mostly above about 0.92. Some of the results follow.

Experiment: chemical genetic growth profiling, strain panel (AID 1159580);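 further: tested at 20 µM; growth read once vehicle control cultures reached saturation at 30 °C; 1 = growth at the plate median or of vehicle wells; lower values mean less growth of the strain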
Details: growth OD

Measured: normalized growth

NS(=O)(=O)c1cc(C2(O)NC(=O)c3ccccc32)ccc1Cl (stereo unspecified)
inactive: S. cerevisiae deletion strains, locus YJR075W, strain HOC1, active compounds read low 1.03 | S. cerevisiae deletion strains, locus YKL009W, strain mrt4, active compounds read low 1.01 | S. cerevisiae deletion strains, locus YKL068W, active compounds read low 1.01 | S. cerevisiae deletion strains, locus YKL085W, strain MDH1 (second series), active compounds read low 1.01 | S. cerevisiae deletion strains, locus YKL085W, strain MDH1, active compounds read low 1.01 | S. cerevisiae deletion strains, locus YKL160W, strain elf1, active compounds read low 0.991 | S. cerevisiae deletion strains, locus YKL190W, strain CNB1, active compounds read low 1.01 | S. cerevisiae deletion strains, locus YKR001C, strain vps1, active compounds read low 1.02 | S. cerevisiae deletion strains, locus YKR026C, strain gcn3, active compounds read low 0.978 | S. cerevisiae deletion strains, locus YKR091W, strain srl3, active compounds read low 0.987 | S. cerevisiae deletion strains, locus YLL001W, strain dnm1, active compounds read low 0.972 | S. cerevisiae deletion strains, locus YLL026W, active compounds read low 0.988 | S. cerevisiae deletion strains, locus YLL041C, strain sdh2, active compounds read low 0.981 | S. cerevisiae deletion strains, locus YLR027C, strain aat2, active compounds read low 0.994 | S. cerevisiae deletion strains, locus YLR039C, strain RIC1, active compounds read low 1.01 | S. cerevisiae deletion strains, locus YLR058C, strain SHM2, active compounds read low 1.03 | S. cerevisiae deletion strains, locus YLR102C, strain apc9, active compounds read low 1.01 | S. cerevisiae deletion strains, locus YLR113W, strain HOG1, active compounds read low 0.969 | S. cerevisiae deletion strains, locus YLR221C, strain rsa3, active compounds read low 0.981 | S. cerevisiae deletion strains, locus YLR258W, strain gsy2, active compounds read low 0.999 | S. cerevisiae deletion strains, locus YLR262C, strain YPT6 (second series), active compounds read low 1.01 | S. cerevisiae deletion strains, locus YLR262C, strain YPT6, active compounds read low 1.04 | S. cerevisiae deletion strains, locus YLR268W, strain sec22, active compounds read low 1.03 | S. cerevisiae deletion strains, locus YLR320W, strain mms22, active compounds read low 0.976 | S. cerevisiae deletion strains, locus YLR330W, strain CHS5, active compounds read low 1.02 | S. cerevisiae deletion strains, locus YLR342W, strain FKS1 (second series), active compounds read low 1.01 | S. cerevisiae deletion strains, locus YLR342W, strain FKS1, active compounds read low 0.987 | S. cerevisiae deletion strains, locus YLR357W, strain rsc2, active compounds read low 1 | S. cerevisiae deletion strains, locus YLR370C, strain arc18, active compounds read low 0.986 | S. cerevisiae deletion strains, locus YLR371W, strain rom2, active compounds read low 1.02 | S. cerevisiae deletion strains, locus YLR384C, strain iki3, active compounds read low 0.987 | S. cerevisiae deletion strains, locus YLR418C, strain cdc73, active compounds read low 1.03 | S. cerevisiae deletion strains, locus YML016C, strain PPZ1, active compounds read low 1.01 | S. cerevisiae deletion strains, locus YML032C, strain rad52, active compounds read low 1.02 | S. cerevisiae deletion strains, locus YML120C, strain ndi1, active compounds read low 0.983 | S. cerevisiae deletion strains, locus YML124C, strain tub3, active compounds read low 1.02 | S. cerevisiae deletion strains, locus YMR058W, strain fet3, active compounds read low 1.01 | S. cerevisiae deletion strains, locus YMR078C, strain ctf18, active compounds read low 1.02 | S. cerevisiae deletion strains, locus YMR125W, strain sto1, active compounds read low 1.01 | S. cerevisiae deletion strains, locus YMR129W, active compounds read low 0.985 | S. cerevisiae deletion strains, locus YMR205C, strain PFK2, active compounds read low 0.99 | S. cerevisiae deletion strains, locus YMR223W, strain ubp8, active compounds read low 1.02 | S. cerevisiae deletion strains, locus YMR231W, strain pep5, active compounds read low 0.994 | S. cerevisiae deletion strains, locus YMR263W, strain SAP30, active compounds read low 1.01 | S. cerevisiae deletion strains, locus YMR307W, strain GAS1, active compounds read low 0.984 | S. cerevisiae deletion strains, locus YNL067W, strain RPL9B, active compounds read low 1.02 | S. cerevisiae deletion strains, locus YNL071W, strain lat1, active compounds read low 0.989 | S. cerevisiae deletion strains, locus YNL153C, strain GIM3, active compounds read low 1.02 | S. cerevisiae deletion strains, locus YNL183C, strain NPR1, active compounds read low 0.948 | S. cerevisiae deletion strains, locus YNL209W, strain ssb2, active compounds read low 0.997 | S. cerevisiae deletion strains, locus YNL233W, strain BNI4, active compounds read low 1.02 | S. cerevisiae deletion strains, locus YNL248C, strain rpa49, active compounds read low 1.02 | S. cerevisiae deletion strains, locus YNL250W, strain rad50, active compounds read low 0.992 | S. cerevisiae deletion strains, locus YNL271C, strain bni1, active compounds read low 1.02 | S. cerevisiae deletion strains, locus YNL298W, strain CLA4, active compounds read low 1.03 | S. cerevisiae deletion strains, locus YNL307C, strain MCK1, active compounds read low 1.02 | S. cerevisiae deletion strains, locus YNL322C, strain KRE1 (second series), active compounds read low 0.983 | S. cerevisiae deletion strains, locus YNL322C, strain KRE1, active compounds read low 1 | S. cerevisiae deletion strains, locus YNR049C, strain mso1, active compounds read low 0.997 | S. cerevisiae deletion strains, locus YNR052C, strain pop2, active compounds read low 1.01 | S. cerevisiae deletion strains, locus YOL006C, strain TOP1, active compounds read low 1.1 | S. cerevisiae deletion strains, locus YOL012C, strain htz1 1.12 | S. cerevisiae deletion strains, locus YOL147C, strain pex11, active compounds read low 1.01 | S. cerevisiae deletion strains, locus YOR001W, strain rrp6, active compounds read low 0.987 | S. cerevisiae deletion strains, locus YOR061W, strain CKA2, active compounds read low 1.01 | S. cerevisiae deletion strains, locus YOR069W, strain VPS5, active compounds read low 1.01 | S. cerevisiae deletion strains, locus YOR070C, strain gyp1, active compounds read low 0.991 | S. cerevisiae deletion strains, locus YOR080W, strain dia2, active compounds read low 0.976 | S. cerevisiae deletion strains, locus YOR083W, strain WHI5, active compounds read low 0.98 | S. cerevisiae deletion strains, locus YOR106W, strain vam3, active compounds read low 1.01 | S. cerevisiae deletion strains, locus YOR136W, strain idh2, active compounds read low 1.03 | S. cerevisiae deletion strains, locus YOR144C, strain elg1, active compounds read low 1.02 | S. cerevisiae deletion strains, locus YOR184W, strain ser1, active compounds read low 1.03 | S. cerevisiae deletion strains, locus YOR231W, strain MKK1, active compounds read low 0.976 | S. cerevisiae deletion strains, locus YOR265W, strain rbl2, active compounds read low 0.993 | S. cerevisiae deletion strains, locus YOR270C, strain vph1, active compounds read low 1.01 | S. cerevisiae deletion strains, locus YOR290C, strain snf2, active compounds read low 0.986 | S. cerevisiae deletion strains, locus YOR316C, strain cot1, active compounds read low 1.02 | S. cerevisiae deletion strains, locus YPL051W, strain arl3, active compounds read low 0.981 | S. cerevisiae deletion strains, locus YPL055C, strain LGE1, active compounds read low 1.02 | S. cerevisiae deletion strains, locus YPL078C, strain atp4, active compounds read low 0.984 | S. cerevisiae deletion strains, locus YPL106C, strain sse1, active compounds read low 0.948 | S. cerevisiae deletion strains, locus YPL240C, strain hsp82, active compounds read low 0.99 | S. cerevisiae deletion strains, locus YPL241C, strain CIN2, active compounds read low 1.01 | S. cerevisiae deletion strains, locus YPL256C, strain CLN2, active compounds read low 0.96 | S. cerevisiae deletion strains, locus YPR119W, strain clb2, active compounds read low 1.01 | S. cerevisiae deletion strains, locus YPR141C, strain kar3, active compounds read low 1.03 | S. cerevisiae deletion strains, locus YPR163C, strain tif3, active compounds read low 1.01 | S. cerevisiae deletion strains, locus YPR167C, strain met16, active compounds read low 1.02 | S. cerevisiae deletion strains, strain wtn01, active compounds read low 1.04 | S. cerevisiae strains, strain wild type, active compounds read low 1.01
